Screens (PubChem)
SARS PLpro yeast = inhibitors of SARS-CoV papain-like protease in yeast. S. cerevisiae expressing SARS-CoV PLpro, growth rescue. Potency, µM (doses to about 32.9 µM), inactives show at the top dose activity, positive = growth rescue, most hits filed as activators. hit rate 0.19% among 330,000. AID 485353; calls by dose curve; further: 0% is about no effect; nearly all actives have a fitted effect of over 55% in size
AmpC no deterg = inhibitors of E. coli AmpC beta-lactamase without detergent | P00811 | AmpC nitrocefin hydrolysis, absorbance 480 nm, 0.0001% Triton | Potency, µM (titrated, usually from 57.1 µM), inactives show at the top dose activity change, negative = inhibition, hits mostly inhibitors | hit rate 0.52% among 330,000 | AID 485341;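 further: plate controls were no compound for no effect and no enzyme for full effect; nearly all actives have a fitted effect of over 20% in size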
Target sequence (P00811 whole entry, looked up): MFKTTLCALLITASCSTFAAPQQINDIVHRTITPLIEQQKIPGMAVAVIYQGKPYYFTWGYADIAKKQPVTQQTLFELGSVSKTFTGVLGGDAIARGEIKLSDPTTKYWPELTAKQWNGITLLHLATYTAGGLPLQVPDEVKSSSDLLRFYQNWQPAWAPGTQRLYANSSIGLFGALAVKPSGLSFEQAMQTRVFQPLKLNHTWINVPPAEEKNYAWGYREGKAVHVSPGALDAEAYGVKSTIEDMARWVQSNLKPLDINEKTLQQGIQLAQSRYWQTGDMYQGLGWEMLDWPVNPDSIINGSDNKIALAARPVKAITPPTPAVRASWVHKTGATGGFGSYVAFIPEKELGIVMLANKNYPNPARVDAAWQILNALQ
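AmpC (5.3 nM in the dispensed reagent) in 20 mM phosphate pH 7.0 with 0.01% (detergent screen) or 0.0001% Triton X-100 was preincubated with compounds for 15 min at room temperature. Nitrocefin was then added from an 800 uM solution, and hydrolysis was followed at 480 nm.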
NS1 function inh = blocks influenza NS1 protein function; Potency, µM (titrated, usually from 46.1 µM), for the others: at the top dose activity, positive = more growth; hit rate 0.4% among 270,000; AID 2326; calls by dose curve; further: actives are rising curves; nearly all actives have a fitted effect of over 50% in size
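OD600 was taken as the measure of yeast growth restored by compound in an NS1-expressing S. cerevisiae strain. Cells had been washed out of glucose medium and diluted 1:100 into galactose -URA medium, pH 6.0.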
AmpC inh detg = AmpC beta-lactamase inhibition with detergent present; P00811; AmpC hydrolysis of nitrocefin, absorbance 480 nm, 0.01% Triton; Potency, µM (doses to about 114 µM), for the others: top-dose activity change, negative = inhibition, most hits filed as inhibitors; hit rate 0.041% among 370,000;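 further: 0% = no-compound wells and -100% = no-enzyme wells; nearly all actives have a fitted effect of over 25% in size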
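20 mM phosphate pH 7.0 + 0.01% (detergent screen) or 0.0001% Triton X-100; 5.3 nM AmpC reagent; cpd preinc 15 min RT; nitrocefin (800 uM stock) to start; A480 q20 s × 4 min; Activity was normalised to no-enzyme and no-compound control wells.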
AMA1-RON2 inh = AMA1-RON2 (P. falciparum) interaction inhibition. AlphaScreen AMA1-biotinylated RON2 peptide binding. Potency, µM (top dose mostly 58.2 µM), without a hit: at the top dose activity change, negative = inhibition, actives largely listed as inhibitors. hit rate 0.2% among 360,000. AID 720542;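 further: 0% = vehicle wells and -100% = peptide control; nearly all actives have a fitted effect of over 45% in size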
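AMA1 (3D7) with his tag at 25 nM final met compounds first, then biotinylated RON2 peptide at 25 nM; detection used donor plus acceptor beads, 10 µg/mL apiece, read by AlphaScreen after 30 min at room temperature.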
An asterisk follows results filed as active; ? = inconclusive; / = not tested or not shown; [ ] = dose if it differs, or a comment. Compounds with a hit are over-represented: about 0.99% of the library has one in this group of screens. Unless noted, the call rests on the fitted dose curve; in most records, active means well fitted curve in the direction sought with a large enough effect; inconclusive means small, poorly fitted or top-dose-only effect, or another doubt; inactive means no such curve, though single readings can be large; an effect the other way counts as inactive or inconclusive. Potency means the concentration at half of the fitted maximal effect.

SMILES	SARS PLpro yeast	AmpC no deterg	NS1 function inh	AmpC inh detg	AMA1-RON2 inh
COc1cc2c(cc1OC)[C@@]13CCN4CC5=CCO[C@H](CC(=O)O)[C@@H]([C@H]1N2)[C@H]5C[C@H]43	/	/	7.9%	/	/
CCCc1cc(=O)oc2cc(OCC(=O)Nc3ccc(S(N)(=O)=O)cc3)ccc12	0.5%	28.2µM*	7.6%	56.2µM*	0.3%
COc1ccccc1-c1c(C)nn2c(C)cc(C)nc12	-4.7%	10µM*	-4.9%	?	1.0%
COc1ccc2nc(NC(=O)CNS(=O)(=O)c3cccs3)sc2c1	5.5%	?	-0.8%	-5.2%	0.2%
CCN(CC)C(=O)C1=C(C)Nc2nc3ccccc3n2C1c1ccc(Cl)cc1 (stereo not given)	/	/	/	18.4%	/
CCOc1ccc(C2C(=O)N(C3CCCCCC3)CC(=O)N2CCc2ccc(OC)c(OC)c2)cc1OC (stereo not given)	/	/	/	0.9%	/
O=C(Nc1ccccc1C(=O)NCc1ccco1)Nc1cccc2ccccc12	2.1%	20µM*	/	-5.1%	-8.9%
COC(=O)CC1c2cc(OC)c(OC)cc2CCN1C(=O)Nc1ccc(C)cc1Cl (stereo not given)	/	/	/	16.3%	/
O=C(CCN1C(=O)/C(=C/c2cccs2)SC1=S)Nc1ccc(O)cc1	0.4%	?	15.2%	-14.8%	-9.9%
CCOC(=O)C1(C(=O)OCC)CC1c1ccccc1 (stereo not given)	3.5%	4.47µM*	3.2%	0.8%	-3.5%
Cc1ccc(C)c(N2C(=O)N(C)c3ccccc3S2(=O)=O)c1	/	/	/	4.6%	/
Cc1ccccc1CSc1ncc(Cl)c(C(=O)Nc2nc3ccc(F)cc3s2)n1	/	/	/	1.2%	/
COc1ccc(CN2CCN(Cc3ccc(C)cc3)CC2)c(OC)c1	-0.2%	1.6%	1.9%	-3.3%	-26.9%
CCOc1ccc2c(c1)c(=O)c(C(=O)c1ccc(C)cc1)cn2Cc1ccccc1OC	/	/	/	-13.3%	/
COc1ccc(N2CCN(C(=O)c3oc4ccccc4c3C)CC2)cc1	-4.9%	4.6%	/	-14.3%	14.1µM*
CCOc1ccccc1CNS(=O)(=O)c1cc2c(cc1C)NC(=O)CO2	/	/	/	19.7%	/
O=C(Cc1ncc(C(F)(F)F)cc1Cl)Nc1ccc(F)cc1	-1.9%	0.159µM*	-5.2%	0.8%	2.3%
N#CC1=C(N)Nc2nc3ccccc3n2C1c1ccc(Cl)cc1 (stereo not given)	-16.2%	12.6µM*	1.1%	?	9.2%
O=S(=O)(c1ccccc1)N1N=C(c2ccc(O)cc2)CC1c1ccco1 (stereo not given)	/	14.1µM*	3.2%	0.5%	0.0%
COc1ccccc1NC(=O)C(=O)NCCc1csc(-c2cccc(F)c2)n1	/	/	/	1.0%	/
COc1ccc(N2CCN(CC(O)COC(c3ccc(F)cc3)c3ccc(F)cc3)CC2)cc1 (stereo not given)	-0.5%	62.9%	-2.5%	-2.5%	28.2µM*
Cc1ccc(NC(=O)CN2CCN(Cc3ccccc3)CC2)c(Br)c1	10.2%	184.6%	6.5%	7.6%	20µM*
CCc1ccc(C2=NN(c3ccc(S(N)(=O)=O)cc3)C(c3ccc(F)cc3)C2)cc1 (stereo not given)	-19.3%	0.199µM*	-10.5%	-0.1%	19.6%
O=C(Nc1ccc(-n2nncc2-c2ccco2)cc1)c1cc2ccccc2oc1=O	-0.1%	-21.1%	5.01µM*	1.9%	?
O=C(Nc1ccc(-c2cn3ccsc3n2)cc1)C1COc2ccccc2O1 (stereo not given)	-4.5%	15.8µM*	-18.2%	?	-7.2%
SMILES	SARS PLpro yeast	AmpC no deterg	NS1 function inh	AmpC inh detg	AMA1-RON2 inh
CCOc1ccc(N2CC(NC(=O)c3ccc4c(c3)OCO4)CC2=O)cc1 (stereo not given)	/	/	/	-1.0%	/
Cc1cc(C)n(C(=O)CSc2nc3ccccc3o2)n1	12.2%	-4.2%	6.1%	28.2µM*	0.8%
CCOC(=O)N1CCC(Nc2cc(C)nc3c(-c4ccccc4OC)c(C)nn23)CC1	-2.8%	28.2µM*	-67.2%	-12.8%	0.0%
Cc1c(C(=O)NCc2cccc(Br)c2)oc2ccc3c(c12)C(=O)CC(C)(C)O3	/	/	/	26.6%	/
N#Cc1c(-n2ncnc2-c2ccccc2C(F)(F)F)sc2c1CCCCC2	/	/	/	0.6%	/
COc1ccccc1/C=C/C=N\N1CCN(Cc2ccccc2Cl)CC1	-7.7%	-8.4%	-2.5%	-1.7%	20µM*
C[N+](C)(C)C(C1=CCCC1=O)c1ccccc1 (stereo not given)	/	/	-10.3%	/	/
O=C(Cn1ncc2c(=O)oc3ccccc3c21)Nc1cc(F)ccc1F	/	/	/	-1.6%	/
